# Compounds with a hit are over-represented: about 8% of the library has one in this group of screens.
# KB-3-1 cytotox: KB-3-1 parental cell cytotoxicity | KB-3-1 viability, CellTiter-Glo ATP luminescence, 72 h | Potency, µM (titrated, usually from 46.1 µM), most hits filed as cytotoxic | hit rate 1.4% among 400,000 | AID 1347075; note: % is set by controls: 0 for no effect and ±100 for the full control effect; nearly all actives have a fitted effect of over 60% in size
#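 Multi-concentration cytotoxicity screen in KB-3-1 cells grown in DMEM lacking phenol red with 10% FBS. After 72 h at 37 °C with compound, ATP-dependent luminescence was recorded.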
# HT1080 IDH1KD tx: toxicity to HT-1080 IDH1 knockdown cells (counter line); HT-1080 IDH1 knockdown viability, ATP luminescence, 48 h; Potency, µM (top dose mostly 46.1 µM), for inactives: top-dose activity, negative = toxicity, actives largely listed as cytotoxic; hit rate 2% among 360,000;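 note: 0% = DMSO wells and -100% = cell-free medium wells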
#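 % activity derives from luminescence (CellTiter-Glo), normalised to DMSO and no-cell wells. HT-1080-IDH1KD cells, 750/well, had 48 h compound exposure at 37 °C.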
# HT1080-NT tox: kills 2HG-producing HT-1080-NT fibrosarcoma cells; hit rate 1.6% among 360,000; HT-1080-NT fibrosarcoma viability, CellTiter-Glo ATP luminescence, 48 h; Potency, µM (series often up to 46.1 µM), without a hit: at the highest dose activity, negative = less viability, most hits filed as cytotoxic;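 note: NT is the 2HG producing partner of a matched IDH1 knockdown line; 0% = DMSO-treated cells and -100% = media-only wells without cells; nearly all actives have a fitted effect of over 55% in size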
#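 Viability by CellTiter-Glo luminescence after 48 h compound exposure at 37C of HT-1080-NT cells (750/well, RPMI, 5% FBS). % activity scaled between DMSO wells and medium-only wells, then curve-fitted and categorized by curve class.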
# KB-V1 cytotox: kills drug-selected multidrug resistant KB-V1 cells | Potency, µM (series often up to 46.1 µM), hits mostly cytotoxic | KB-V1 MDR cells viability, CellTiter-Glo, 72 h | AID 1347076 | hit rate 3.4% among 400,000; note: % is set by controls: 0 for no effect and ±100 for the full control effect; nearly all actives have a fitted effect of over 60% in size
#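 Compound-treated KB-V1 multidrug-resistant cells, 72 h, 37 degrees C; viability by CellTiter-Glo. Fitted qHTS curves give the values.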
# MCF10A rereplic: DNA re-replication induction in MCF 10a cells | hit rate 2.9% among 350,000 | AID 624296 | MCF 10A DNA re-replication, Hoechst nuclear intensity, 48 h | Potency, µM (titrated, usually from 46.1 µM), for inactives: at the highest dose activity, positive = re-replication, usual class: activators; note: % of control where 0% means no effect; nearly all actives have a fitted effect of over 50% in size
# SW480 rereplic: DNA re-replication induction in SW480 cells | SW480 DNA re-replication, Hoechst DNA content imaging, 48 h | hit rate 1.8% among 340,000 | Potency, µM (highest dose often 46.1 µM), for the others: at the top dose re-replication activation, usual class: activators | AID 624297; note: % of control where 0% means no effect; nearly all actives have a fitted effect of over 55% in size
#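 Compounds, transferred as 23 nL by pin tool, were incubated with cells for 48 hr; DNA content per nucleus was then quantified by Hoechst staining and fluorescence plate imaging.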
# An asterisk follows results filed as active; i = inactive; ? = inconclusive; . = no result given; ! = not active in a repeat. Calls come from the whole dose curve; as a rule, active = well fitted curve in the direction sought with a large enough effect; inconclusive = small, poorly fitted or top-dose-only effect, or another doubt; inactive = no such curve, though single readings can be large; an effect the other way counts as inactive or inconclusive. Potency is the fitted concentration of half-maximal effect.
SMILES,KB-3-1 cytotox,HT1080 IDH1KD tx,HT1080-NT tox,KB-V1 cytotox,MCF10A rereplic,SW480 rereplic
O=C(Nc1cccc([N+](=O)[O-])c1)c1ccc2nsnc2c1,i,1%,7%,i,-2%,-1%
CC(C)(C)c1cccc(Oc2nn[nH]n2)c1,i,-4%,-4%,i,?,?
CCCCN(C(=O)Cn1nnc2ccccc21)C(C(=O)NCCOC)c1ccc(OC)cc1OC (centres undefined),i,11%,3%,i,-3%,0%
COC(=O)c1c(NC(=O)c2cccc(N3C(=O)CCC3=O)c2)sc2c1CCN(C(C)=O)C2,i,10%,20%,i,-2%,22%
CN(C)c1ccc(C=c2c3cc([N+](=O)[O-])ccc3n3c2cc(-c2ccccc2)[n+]3C)cc1,5.2µM*,10µM*,?,i,?,7%
COc1ccc(C(=O)CCN2CCN(c3ccccc3OC)CC2)cc1,i,0%,?,i,2.6µM*,?
O=c1c2ccccc2[nH]c2ccc(O)cc12,i,-2%,3%,i,-12%,23µM*
Cc1ccc(N=c2oc3cc(O)ccc3cc2C(N)=O)cc1,i,?,?,i,9.2µM*,16µM*
Cc1cc(Cl)n2c(nc3ccccc32)c1C#N,i,7.3µM*,9.2µM*,?,?,21µM*
Cc1ccc(OCC(=O)N/N=C/c2ccncc2)cc1C,i,0%,25%,i,5%,-6%
Oc1c(C(c2ccccn2)N2CCCCC2)cc(Cl)c2cccnc12 (centres undefined),?,16µM*,15µM*,?,21µM*,?
COC(=O)C1=C(C)N(C)C(C)=C(C(=O)OC)C1c1ccc(Cl)cc1,?,-8%,3%,i,17%,2%
Cc1nn(Cc2ccccc2)c(C)c1NC(=O)CCCn1nc(C)c([N+](=O)[O-])c1C,i,1%,-2%,23µM*,21%,15%
CC1CC(=O)Nc2ccccc2N1S(=O)(=O)c1ccccc1 (centres undefined),i,9%,0%,i,1%,-6%
CN1CCN(C(c2ccc(Cl)cc2)c2cc(Cl)c3cccnc3c2O)CC1 (centres undefined),?,23µM*,?,?,?,11%
CCOc1c(OC(C)=O)ccc(/C=C/c2ccc3cccc(OC)c3n2)c1[N+](=O)[O-],i,-25%,-19%,16µM*,16%,?
Cc1ccc(NC(=O)c2ccc(OCC3CCCO3)cc2)cc1 (centres undefined),i,7%,2%,21µM*,?,4%
O=C(O)c1ccc(Oc2c(C(F)(F)F)oc3cc(O)ccc3c2=O)cc1,i,-23%,-17%,i,?,-48%
C=CCn1c(=NC(=O)c2ccc(S(=O)(=O)N3CCCc4ccccc43)cc2)sc2cc(S(N)(=O)=O)ccc21,i,-11%,-2%,i,28%,4%
Cc1ccc(-c2cc(C(=O)N3CCOCC3)c3ccccc3n2)cc1,i,-9%,-19%,i,9%,-1%
O=S(NCc1ccco1)C12CC3CC(CC(C3)C1)C2 (centres undefined),i,-8%,6%,i,21µM*,-2%
COc1ccccc1-c1ncn(Cc2cccc(-c3ccccc3)c2)c1-c1ccco1,?,?,?,15µM*,.,.
O=C(CSc1nc(O)c(Cc2ccccc2)c(=O)[nH]1)N1CCOCC1,i,10%,20%,i,-2%,-3%
COc1ccc(CN2CCC(N(CCc3ccccc3)Cc3ccccc3)CC2)c(OC)c1,?,?,?,13µM*,15µM*,?
CCN1/C(=C/C(C)=C/c2sc3ccccc3[n+]2CC)Sc2ccccc21,0.73µM*,1.5µM*,10µM*,21µM*!,-7%,30%
SMILES,KB-3-1 cytotox,HT1080 IDH1KD tx,HT1080-NT tox,KB-V1 cytotox,MCF10A rereplic,SW480 rereplic
N#C/C(=N/Nc1ccc([N+](=O)[O-])cc1)C(=N)N1CCCCC1,i,-13%,-3%,i,-4%,-5%
CCCCN(C)CCCN1C(=O)C2C(C(=O)Nc3cccc(OC)c3)C3C=CC2(O3)C1C(=O)NC1CCCCC1C (centres undefined),i,-18%,-2%,i,16%,-1%
COc1cccc(N2CCN(C(=O)c3ccc(CS(=O)c4ccccc4Cl)o3)CC2)c1 (centres undefined),0.0082µM*,0.0082µM*,?,i,17%,0.52µM*
O=C(/C=C/c1ccccc1)NC(NC(=S)Nc1ccc(C(=O)O)cc1)C(Cl)(Cl)Cl (centres undefined),i,5%,11%,i,1%,-1%
Cc1cc(NC(=O)CCN2CCN(C/C=C/c3ccccc3)CC2)ccc1Br,?,23µM*,21µM*,?,?,?
CCC(=O)Nc1cccc(C(=O)/C=C/c2ccc(F)cc2)c1,?,?,-30%,i,?,10µM*
O=C(Nc1ccc(Nc2ccccc2)cc1)c1ccc(Cl)cc1,i,-25%,-8%,i,6%,9%
COc1ccc(C(O)c2nc(-c3cccc(F)c3)cs2)cc1 (centres undefined),i,-13%,-24%,i,.,.
O=C(NCCCO)/C(=C/c1ccc(-c2cccc([N+](=O)[O-])c2)o1)NC(=O)c1ccccc1,i,?,-29%,i,1%,-8%
COc1cc(C(=O)NC2CCN(C)CC2)ccc1Nc1ncc2c(n1)N(C1CCCCC1)CCC(=O)N2C,?,4.6µM*,?,i,0.65µM*,1.5µM*
N=c1c(C(=O)NCCN2CCOCC2)cc2c(=O)n3ccccc3nc2n1Cc1ccc(F)cc1,i,3%,1%,i,1.3µM*,2.1µM*
CCOc1ccc(CN(C)CC(=O)Nc2cc(C)c(C)cc2[N+](=O)[O-])cc1,i,5%,4%,?,3%,0%
Cc1ccc(COc2ccc(/C=N/O)cc2)cc1,i,3%,5%,i,?,5%
COc1cccc(CN2CCN(C(=O)c3ccco3)CC2)c1,i,2%,0%,i,0.58µM*,-23%
C/C(=N\NC(=O)c1cccc(S(=O)(=O)N2CCCC2)c1)c1ccc(C)cc1,i,4%,0%,?,2%,-5%
O=C(c1ccco1)N1CCN(C(=O)N2CCOCC2)CC1,i,-4%,1%,i,?,0.16µM*
NC(=O)CCCn1c(C(=O)c2ccc(Cl)cc2)c2ccc([N+](=O)[O-])cc2[n+]1[O-],?,-12%,-25%,?,22%,?

# Screening results: PubChem, National Center for Advancing Translational Sciences (NCATS)
